Measurements reported in article PMC7862700, “An all-to-all approach to the identification of sequence-specific readers for epigenetic DNA modifications on cytosine”.

Tests used:
Test in all cases: DAPPL (digital affinity profiling via proximity ligation, sequencing); 10 mM Tris-HCl pH 7.5, 50 mM NaCl, 1 mM DTT, 4% glycerol, room temperature, 30 min; GST-TFs on glutathione beads, 16-mer random dsDNA library, 0.1% formaldehyde crosslink after washing; high values mean tight binding
FEV = target: T1, FEV (Homo sapiens, UniProt Q99581 1-238); conditions: protein: recombinant; tags: N-terminal GST; dsDNA, one strand shown
T1 sequence: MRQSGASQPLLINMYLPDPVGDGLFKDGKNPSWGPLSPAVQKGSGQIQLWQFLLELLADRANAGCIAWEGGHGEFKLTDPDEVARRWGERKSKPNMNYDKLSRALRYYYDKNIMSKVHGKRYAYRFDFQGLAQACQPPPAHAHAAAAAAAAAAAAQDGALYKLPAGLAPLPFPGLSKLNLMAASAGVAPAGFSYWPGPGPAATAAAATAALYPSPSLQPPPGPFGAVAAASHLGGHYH
In short: (§1)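 Yeast served to express human transcription factors as GST fusions, which were then captured on glutathione beads and labelled with DNA barcodes. Pooled with a tag-only sample, they were incubated with 200 nmole of a 16-mer random double-stranded DNA library for 30 min at room temperature in Tris/NaCl/DTT/glycerol buffer, washed, crosslinked with 0.1% formaldehyde, ligated by proximity, amplified by PCR and sequenced. Dividing each hexamer's read frequency for a factor by its frequency for the tag-only sample gives the binding signal.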

ETV5 = ETV5 (Homo sapiens, UniProt P41161 1-510); conditions: protein: recombinant; tags: N-terminal GST; dsDNA, one strand shown
In short: as §1

HSF1 = HSF1 (Homo sapiens, UniProt Q00613 1-529); conditions: protein: recombinant; tags: N-terminal GST; chain copies: 3; dsDNA, one strand shown
In short: as §1

SPIC = target: T2, SPIC (Homo sapiens, UniProt Q8N5J4 1-248); conditions: protein: recombinant; tags: N-terminal GST; dsDNA, one strand shown
T2 sequence: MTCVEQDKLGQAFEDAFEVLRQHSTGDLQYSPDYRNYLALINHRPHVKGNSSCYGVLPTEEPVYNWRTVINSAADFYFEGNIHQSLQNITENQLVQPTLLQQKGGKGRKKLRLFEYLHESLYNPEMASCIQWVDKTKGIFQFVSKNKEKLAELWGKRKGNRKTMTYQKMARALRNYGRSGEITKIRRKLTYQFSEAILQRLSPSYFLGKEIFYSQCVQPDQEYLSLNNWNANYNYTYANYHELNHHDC
In short: as §1

ELF4 = ELF4 (Homo sapiens, UniProt Q99607 1-663); conditions: protein: recombinant; tags: N-terminal GST; dsDNA, one strand shown
In short: as §1

ELK4 = target: T3, ELK4 (Homo sapiens, UniProt P28324-2 1-405); conditions: protein: recombinant; tags: N-terminal GST; dsDNA, one strand shown
T3 sequence: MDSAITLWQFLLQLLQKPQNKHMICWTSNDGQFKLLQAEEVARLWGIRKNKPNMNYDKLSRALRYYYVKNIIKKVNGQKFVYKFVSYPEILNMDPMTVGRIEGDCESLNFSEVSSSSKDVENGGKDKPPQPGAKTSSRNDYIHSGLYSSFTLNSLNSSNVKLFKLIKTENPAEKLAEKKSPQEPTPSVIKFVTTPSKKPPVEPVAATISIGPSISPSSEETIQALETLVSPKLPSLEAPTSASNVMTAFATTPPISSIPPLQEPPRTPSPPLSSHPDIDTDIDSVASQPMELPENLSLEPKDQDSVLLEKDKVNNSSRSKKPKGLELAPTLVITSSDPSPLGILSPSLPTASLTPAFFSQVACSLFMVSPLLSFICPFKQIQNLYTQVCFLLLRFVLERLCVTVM
In short: as §1

ETV2 = target: T4, ETV2 (Homo sapiens, UniProt O00321 1-342); conditions: protein: recombinant; tags: N-terminal GST; dsDNA, one strand shown
T4 sequence: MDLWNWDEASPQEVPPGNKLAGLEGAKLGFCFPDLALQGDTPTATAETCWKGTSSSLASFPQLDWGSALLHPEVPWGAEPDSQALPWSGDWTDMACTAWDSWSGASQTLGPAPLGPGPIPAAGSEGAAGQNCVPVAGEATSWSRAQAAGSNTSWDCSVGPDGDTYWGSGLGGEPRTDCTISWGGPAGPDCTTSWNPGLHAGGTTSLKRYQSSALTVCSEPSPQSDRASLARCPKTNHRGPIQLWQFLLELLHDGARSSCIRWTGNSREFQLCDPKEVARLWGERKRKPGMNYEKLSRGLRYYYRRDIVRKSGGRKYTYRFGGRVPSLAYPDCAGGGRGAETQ
In short: as §1

ELF3 = target: T5, ELF3 (Homo sapiens, UniProt P78545 1-371); conditions: protein: recombinant; tags: N-terminal GST; dsDNA, one strand shown
T5 sequence: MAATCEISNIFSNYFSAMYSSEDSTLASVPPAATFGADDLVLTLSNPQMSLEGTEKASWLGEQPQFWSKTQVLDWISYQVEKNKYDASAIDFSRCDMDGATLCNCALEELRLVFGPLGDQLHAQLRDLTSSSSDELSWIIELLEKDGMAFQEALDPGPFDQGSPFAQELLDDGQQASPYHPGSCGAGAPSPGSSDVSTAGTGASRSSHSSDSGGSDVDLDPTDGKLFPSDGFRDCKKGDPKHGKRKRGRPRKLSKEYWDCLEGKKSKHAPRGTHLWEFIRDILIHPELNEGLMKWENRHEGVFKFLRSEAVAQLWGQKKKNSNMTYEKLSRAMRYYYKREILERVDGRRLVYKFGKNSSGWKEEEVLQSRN
In short: as §1

CRX = CRX (Homo sapiens, UniProt O43186 1-299); conditions: protein: recombinant; tags: N-terminal GST; dsDNA, one strand shown
In short: as §1

CRX, sequence (O43186 whole entry): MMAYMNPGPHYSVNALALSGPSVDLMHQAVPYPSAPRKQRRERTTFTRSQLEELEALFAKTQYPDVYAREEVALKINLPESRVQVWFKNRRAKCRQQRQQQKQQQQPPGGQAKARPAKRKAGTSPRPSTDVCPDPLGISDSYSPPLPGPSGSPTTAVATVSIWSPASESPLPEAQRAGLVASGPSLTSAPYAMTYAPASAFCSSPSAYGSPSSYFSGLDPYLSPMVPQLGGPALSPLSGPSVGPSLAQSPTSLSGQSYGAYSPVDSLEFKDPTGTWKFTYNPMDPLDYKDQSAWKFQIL
ETV5, sequence (P41161 whole entry): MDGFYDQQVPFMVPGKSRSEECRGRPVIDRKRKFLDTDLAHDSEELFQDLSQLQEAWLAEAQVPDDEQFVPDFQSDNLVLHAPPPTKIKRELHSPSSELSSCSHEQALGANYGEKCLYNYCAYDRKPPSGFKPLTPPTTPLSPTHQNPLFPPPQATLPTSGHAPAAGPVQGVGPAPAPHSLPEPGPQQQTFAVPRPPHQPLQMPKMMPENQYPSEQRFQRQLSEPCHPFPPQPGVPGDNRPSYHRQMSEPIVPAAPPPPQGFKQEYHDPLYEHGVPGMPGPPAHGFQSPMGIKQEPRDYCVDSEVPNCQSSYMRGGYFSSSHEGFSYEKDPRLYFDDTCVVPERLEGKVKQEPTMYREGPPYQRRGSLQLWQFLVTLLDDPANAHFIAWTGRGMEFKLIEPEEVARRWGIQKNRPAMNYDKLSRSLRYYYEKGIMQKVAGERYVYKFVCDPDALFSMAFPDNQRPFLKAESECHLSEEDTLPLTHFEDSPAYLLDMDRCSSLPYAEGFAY
HSF1, sequence (Q00613 whole entry): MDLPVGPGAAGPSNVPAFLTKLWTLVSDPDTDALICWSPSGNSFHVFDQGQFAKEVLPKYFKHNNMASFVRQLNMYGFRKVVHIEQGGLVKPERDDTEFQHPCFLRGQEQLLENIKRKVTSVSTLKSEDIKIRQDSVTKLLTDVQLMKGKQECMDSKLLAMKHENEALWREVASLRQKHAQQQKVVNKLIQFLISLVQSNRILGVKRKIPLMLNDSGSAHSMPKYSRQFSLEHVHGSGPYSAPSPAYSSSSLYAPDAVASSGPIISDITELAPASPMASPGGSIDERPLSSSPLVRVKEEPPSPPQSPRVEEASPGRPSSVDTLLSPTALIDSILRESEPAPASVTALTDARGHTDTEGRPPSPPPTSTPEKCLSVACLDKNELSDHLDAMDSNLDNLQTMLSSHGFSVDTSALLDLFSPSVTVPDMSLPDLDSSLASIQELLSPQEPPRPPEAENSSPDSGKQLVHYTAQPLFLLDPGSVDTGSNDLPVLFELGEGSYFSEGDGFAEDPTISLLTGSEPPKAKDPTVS
ELF4, sequence (Q99607 whole entry): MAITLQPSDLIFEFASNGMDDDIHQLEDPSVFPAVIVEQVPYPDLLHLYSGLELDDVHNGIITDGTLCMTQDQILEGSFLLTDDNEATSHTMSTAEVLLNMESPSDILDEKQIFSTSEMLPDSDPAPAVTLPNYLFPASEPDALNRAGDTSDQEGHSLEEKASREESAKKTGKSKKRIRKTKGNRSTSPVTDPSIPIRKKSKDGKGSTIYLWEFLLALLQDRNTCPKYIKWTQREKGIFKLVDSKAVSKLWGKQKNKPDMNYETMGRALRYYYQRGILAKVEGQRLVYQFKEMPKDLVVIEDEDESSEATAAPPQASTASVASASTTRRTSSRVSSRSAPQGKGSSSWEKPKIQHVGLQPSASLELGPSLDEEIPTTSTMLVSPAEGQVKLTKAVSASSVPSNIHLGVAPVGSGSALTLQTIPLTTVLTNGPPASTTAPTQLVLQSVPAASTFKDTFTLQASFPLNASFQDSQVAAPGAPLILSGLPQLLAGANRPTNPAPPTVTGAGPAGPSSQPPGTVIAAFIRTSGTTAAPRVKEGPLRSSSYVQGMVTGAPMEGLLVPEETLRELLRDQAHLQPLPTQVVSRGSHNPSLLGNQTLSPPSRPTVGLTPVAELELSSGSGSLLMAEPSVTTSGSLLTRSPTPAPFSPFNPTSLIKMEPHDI

CTGTTT
binding signal (FEV): 1.41 fold enrichment (6-mer frequency, TF over GST control) | binding signal (ETV5): 1.42 fold enrichment (6-mer frequency, TF over GST control) | binding signal (HSF1): 1.13 fold enrichment (6-mer frequency, TF over GST control) | binding signal (SPIC): 1.31 fold enrichment (6-mer frequency, TF over GST control) | binding signal (ELF4): 1.38 fold enrichment (6-mer frequency, TF over GST control) | binding signal (ELK4): 1.29 fold enrichment (6-mer frequency, TF over GST control) | binding signal (ETV2): 1.4 fold enrichment (6-mer frequency, TF over GST control) | binding signal (ELF3): 1.14 fold enrichment (6-mer frequency, TF over GST control) | binding signal (CRX): 1.08 fold enrichment (6-mer frequency, TF over GST control)
